Inconclusive results are not listed. Calls of active or inactive are those of the source. How the source made its calls: active means hit-call score of the fitted dose curve at least 0.9, where 1 is the maximum; inconclusive means response in the unintended direction; inactive means score below 0.9.

Chain of rat Adrenergic, Alpha 1, Non-selective Receptor (Adra1), Adra1a (gene 29412) (P43140 whole entry, looked up): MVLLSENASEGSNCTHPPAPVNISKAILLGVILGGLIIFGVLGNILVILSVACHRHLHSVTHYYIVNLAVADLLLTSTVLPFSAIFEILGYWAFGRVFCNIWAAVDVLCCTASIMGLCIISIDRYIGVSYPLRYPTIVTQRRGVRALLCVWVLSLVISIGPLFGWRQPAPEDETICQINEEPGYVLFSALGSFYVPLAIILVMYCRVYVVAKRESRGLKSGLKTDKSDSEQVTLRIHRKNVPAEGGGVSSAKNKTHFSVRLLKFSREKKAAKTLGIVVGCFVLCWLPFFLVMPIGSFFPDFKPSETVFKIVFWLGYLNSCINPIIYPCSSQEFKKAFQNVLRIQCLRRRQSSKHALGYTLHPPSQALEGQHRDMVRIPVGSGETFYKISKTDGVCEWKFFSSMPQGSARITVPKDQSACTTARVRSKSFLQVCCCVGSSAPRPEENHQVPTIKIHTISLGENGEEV

This test concerns the target rat Adrenergic, Alpha 1, Non-selective Receptor (Adra1), Adra1a (gene 29412) (UniProt P43140). The test can be described thus: NVS_GPCR_rAdra1_NonSelective: NovaScreen (NVS) G Protein-Coupled Receptor Assay for rat Adrenergic, Alpha 1, Non-selective Receptor (Adra1) (AID 2283289). As for the experimental part:
NVS_GPCR_rAdra1_NonSelective is a biochemical, single-readout assay that uses extracted gene-proteins from Rat forebrain membranes in a tissue-based cell-free assay. Measurements were taken 1 hour after chemical dosing in a 48-well plate.NVS_GPCR_rAdra1_NonSelective is one of one assay component(s) measured or calculated from the NVS_GPCR_rAdra1_NonSelective assay. It is designed to make measurements of radioligand binding, a form of binding reporter, as detected with scintillation counting signals by Filter-based radiodetection technology.Data from the assay component NVS_GPCR_rAdra1_NonSelective was analyzed into 1 assay endpoint. This assay endpoint, NVS_GPCR_rAdra1_NonSelective, was analyzed in the positive analysis fitting direction relative to DMSO as the negative control and baseline of activity. Using a type of binding reporter, loss-of-signal activity can be used to understand changes in the binding as they relate to the gene Adra1a. Furthermore, this assay endpoint can be referred to as a primary readout, because the performed assay has only produced 1 assay endpoint. To generalize the intended target to other relatable targets, this assay endpoint is annotated to the gpcr intended target family, where the subfamily is rhodopsin-like receptor.
Binding assays used specific radioligands (tritiated, iodinated) with non-radioactive competitive displacement ligands in agonist or antagonist protocols (as indicated) and various reference compounds and inhibitors to titrate specific binding to receptors and transporters. Most enzyme assays (CYPs, kinases, phosphatases, proteases, HDACs) used recombinant protein and specific substrates (fluorescence mostly, some colorimetric and radioactive) and inhibitors, followed by a biochemical separation of substrate and product. All assays for the biochemical HTS were initially run in duplicate at a single concentration (10 uM for CYP450 assays and 25 uM for all others). Assay-chemical combinations meeting a pre-defined threshold (e.g., 30% inhibition and other criteria defined below) were then run in singleton concentration-response format with maximum concentration of 20 uM for CYPs and 50 uM for all others. Each assay was run with positive and negative controls, and concurrent controls on every plate. The follow-up (secondary) screen tested active chemical-pairs in concentration series, as well as a few additional assays not tested in the primary screen, some selected negative inactives, and several cases re-run in the concentration series for confirmatory purposes.
As for `Nc1ccc(Nc2ccccc2)cc1`, the half-maximal activity concentration (AC50) (as a rule, the midpoint of the concentration-response curve, whichever way the signal moves) was 32.3 µM (active).

On to `CC[C@H]1OC(=O)[C@H](C)[C@@H](O[C@H]2C[C@@](C)(OC)[C@@H](O)[C@H](C)O2)[C@H](C)[C@@H](O[C@@H]2O[C@H](C)C[C@H](N(C)C)[C@H]2O)[C@](C)(O)C[C@@H](C)C(=O)[C@H](C)[C@@H](O)[C@]1(C)O`, for which the call was inactive.

`CCc1cc(SCc2sc(-c3ccc(C(F)(F)F)cc3)nc2CN2CCN(c3ccc(OC)cc3)CC2)ccc1OCC(=O)O`: the molecule was called inactive.

With `CN(C)c1ccc(N=NS(=O)(=O)O)cc1`, the AC50 is 23.8 µM (active).

As for `CCN(C(=O)c1cc(C)cc(OC[C@H](C)Nc2ccncc2)c1)C(C)C`, the AC50 is 13.4 µM (active).

As to `Cc1[nH]cnc1C[C@H]1CCc2c(C)c3ccccc3n2C1=O`, the AC50 is 3.15 µM (active).

As for `O=c1[nH]c2ccc(S(=O)CCN3CCC(Cc4ccc(F)cc4)CC3)cc2o1` (configuration not stated), the AC50 is 1.07 µM (active).

Turning to `CNS(=O)(=O)c1cc(C(=O)N2CCC(CCN3C4CCC3CC(n3c(C)nc5ccccc53)C4)(c3cccc(F)c3)CC2)c(Cl)cc1F` (configuration not stated), the AC50 was 1.92 µM (active).

Consider `COc1cccc(-c2ccc(/C=C\CN3CCCCCC3)cc2Cl)c1`, for which the AC50 is 15.2 µM (active).

As for `Cc1ccc(C)c(O)c1`, the molecule was called inactive.

Regarding `CC[C@H]1CC[C@H](NCc2cc3c(cc2OC)[C@H]2C[C@H]2C(=O)N3C)[C@H](c2ccccc2)N1`, the AC50 is 17.5 µM (active).

Consider `CCCN(C1CCN(C(=O)C2CCNCC2)CC1)[C@@H]1CCc2ccc(OC)cc2C1`, for which the half-maximal activity concentration (AC50) was 16.1 µM (active).

Source of the values: PubChem BioAssay (EPA / NIEHS).
